Source: PubChem BioAssay (Broad Institute)
The list is not random: actives were taken first. Their share in the collection is about 1.4%.
PGC1a acetyl inh – PGC1a acetylation modulation, inhibitor mode | U2OS PGC1a acetylation, AlphaScreen anti-acetyl-lysine; with virally co-expressed GCN5 acetyltransferase | 350,000 tested, 0.17% active | inhibition, % at 15.6 µM;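 active means every replicate shows inhibition of at least 40%; inconclusive means mean inhibition at least 40% but some replicate below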;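 further: 0% = neutral control wells and 100% = positive control wells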
RAD54 inh – RAD54 (human) branch migration inhibition. RAD54 Holliday junction branch migration, FAM/BHQ fluorescence. inhibition, % at 10.4 µM. 360,000 tested, 0.14% active. AID 602329;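 active means mean normalized replicate activity at least 40 and at least half of replicates scoring 40 or more; inconclusive means only one of the two criteria met; inactive means mean below 40 and under half of replicates reaching 40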;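 further: 0% = median of neutral control wells and 100% = median of positive control wells; inhibitors cause a drop in the FAM fluorescence signal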
ERAP1 HTS inh – inhibitors of human ERAP1 aminopeptidase | Q9NZ08 | inhibition, % at 10.7 µM | 340,000 tested, 0.15% active | AID 652197 | recombinant ERAP1, Leu-AMC fluorescence, 60 min;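 active means mean replicate inhibition of at least 30%, or all replicates individually reaching that 30% level; inactive means mean below 30% and not every replicate reaching it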;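 further: 0% = neutral control wells and 100% = L-leucinethiol positive control wells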
RAD52 anneal inh – inhibitors of human RAD52 DNA annealing; inhibition, % at 18.7 µM; P43351; AID 651710; recombinant RAD52 DNA annealing, FRET fluorescence; 360,000 tested, 0.46% active;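 active means every replicate showing at least 50% inhibition; inconclusive means mean inhibition at least 50% but not in every replicate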
INS-1E GSIS act – GLuc luminescence reporter in INS-1E cells, primary screen for activators of glucose-dependent secretion of insulin; activation, % at 16.6 µM; 370,000 tested, 0.61% active; INS-1E GLuc reporter insulin secretion, 2-3 h;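 active means lowest replicate activation of at least 40%, so every replicate reaches that level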;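 further: 0% = median of neutral control wells and 100% = median of IBMX positive control wells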
MLL AF4-AF9 inh – blocks AF4 peptide binding to human AF9 | inhibition, % at 10 µM | AlphaScreen, biotin-AF4 peptide binding to FLAG-AF9 | 350,000 tested, 0.47% active | P42568 | AID 651704;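 active means every replicate reaching a set inhibition limit, whatever the replicate mean, cut at about 25% in these data; inconclusive means mean inhibition reaches that limit but some replicates miss it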;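 further: 0% = plate neutral control median and 100% = total signal loss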
The depositor's hits bear a star; ? = inconclusive; · = no result shown.

SMILES	PGC1a acetyl inh	RAD54 inh	ERAP1 HTS inh	RAD52 anneal inh	INS-1E GSIS act	MLL AF4-AF9 inh
O=C(O)CCN1C(=O)NC2(CCCC2)C1=O	-3	0	·	·	·	·
CNC(=O)NC(=O)C(C)OC(=O)c1oc2ccccc2c1CSc1ccc(Cl)cc1 (stereo not drawn)	·	·	-2	-11	11	-9
CCS(=O)(=O)N[C@H]1CC[C@@H](CC(=O)NCc2ccc(Cl)cc2)O[C@@H]1CO	-14	-5	-1	-24	·	-1
Fc1ccc(CN2C3CN(CC(F)(F)F)CC2C3c2ccc(Br)cc2)cc1 (stereo not drawn)	·	·	·	·	-44	·
COC(=O)C1=C(C)N(C)C(=NCc2cccc(C(F)(F)F)c2)NC1c1ccc(C(F)(F)F)cc1 (stereo not drawn)	·	·	0	-14	45*	4
CC1Nc2ncnc(N3CCc4ccccc4C3)c2N(Cc2ccc(Cl)cc2)C1=O (stereo not drawn)	8	0	-2	-103	74*	·
C[C@H](CO)N1C[C@H](C)[C@@H](CN(C)Cc2ccc(Cl)c(Cl)c2)OCCCC[C@H](C)Oc2ccc(N(C)C)cc2C1=O	2	·	-2	12	-6	43*
CCN(CC)CCN1C(=O)c2cccc3cc(N)cc(c23)C1=O	15	?	5	3	10	-9
Cc1ccnc(NS(=O)(=O)c2ccc(NC(=O)Cc3ccccc3)cc2)n1	2	-10	·	·	28	·
CN1[C@@H]2c3ccc(-c4ccccc4)c(=O)n3C[C@@H]2[C@@H](CO)[C@@H]1C(=O)NC1Cc2ccccc2C1	·	-7	1	0	-6	1
C[C@@H]1COCn2nncc2CC[C@H](C)C(=O)N1	·	·	·	·	7	·
CCOc1ncccc1C(=O)Nc1ncc(C)s1	·	·	-2	0	110*	-1
CO[C@H]1CN(C)C(=O)c2ccc(NC(=O)C3CCCC3)cc2OC[C@@H](C)N(CCC(F)(F)F)C[C@H]1C	7	9	1	9	-15	28*
CO[C@@H]1CN(C)C(=O)c2cc(NC(C)=O)ccc2OC[C@H](C)N(Cc2cccc(F)c2)C[C@@H]1C	14	-16	-3	18	2	-8
COc1cccc(NC(=O)C[C@H]2CC[C@H]3[C@@H](COc4ccc(NC(=O)C5CCC5)cc4C(=O)N3C)O2)c1	·	·	·	·	0	·
O=C(NN=Cc1ccc(F)c(F)c1)c1ccc(NS(=O)(=O)c2cccs2)cc1	·	·	-2	-12	-20	33*
c1ccc(N2CCN(Cc3nc4ccccc4[nH]3)CC2)nc1	·	-5	-1	-6	8	0
COc1ccc(S(=O)(=O)N(C)C[C@H]2Oc3ccc(NC(=O)NC(C)C)cc3CC(=O)N([C@@H](C)CO)C[C@H]2C)cc1	2	-6	1	9	16	-2
CCOC(=O)C1(CCOc2ccccc2)CCN(Cc2cccc3nonc23)CC1	·	5	-4	-18	-5	26*
COc1ccc(-c2cc(C(F)(F)F)nc(S(=O)(=O)CCCC(=O)Nc3cc(C)on3)n2)cc1OC	·	·	37*	8	6	-1
COC(=O)C1=C(C)N(Cc2cccc(C(F)(F)F)c2)C(=NCc2ccc(C(F)(F)F)cc2)NC1c1ccccc1 (stereo not drawn)	·	·	-1	-1	501*	·
CN(CC(=O)N1CCN(Cc2ccccc2)CC1)S(=O)(=O)c1cccc2nsnc12	·	·	-1	-5	13	-2
O=C(NC1CCCCC1)C(c1ccc(F)cc1)N(CCc1ccccc1)C(=O)CN1C(=O)c2ccccc2S1(=O)=O (stereo not drawn)	4	-1	4	-36	·	-4
CN1CCCN(c2ccc([N+](=O)[O-])cc2)CC1	·	·	4	-1	·	28*
N#C[C@H]1[C@H](c2ccc(C#CC3CCCC3)cc2)[C@H](CO)N1C(=O)Cc1ccccn1	59*	·	2	-53	-6	0
COc1cccc(CN(C)Cc2nc3cc(C(F)(F)F)ccc3c(=O)[nH]2)c1	-5	2	·	-14	-4	36*
Cc1cc(C)n2nc(C)c(-c3ccccc3)c2n1	·	·	0	3	25	-6
CO[C@@H]1CN(C)C(=O)c2cc(NC(C)=O)ccc2OC[C@@H](C)N(Cc2cccc(F)c2)C[C@H]1C	20	2	1	-10	-15	3
CC1(C(=O)NCc2cccc3ccccc23)CCN1Cc1ccc(OC(F)(F)F)cc1 (stereo not drawn)	-7	-5	-1	-24	203*	-17
